Experimental data as given in the supplement of paper PMC6555819.

Legend:
Assay in all cases: PBM binding z-score (relative to random genomic background probes); higher = stronger binding; sequences stand for … in GC…GCGATTGACAGCGTAGAATGAAGG
[1] = system: FXR:RXRa (NR concentration 270 nM, RXRa partner concentration 90 nM)
How it was run: (§1)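 Custom Agilent 4×180K protein-binding microarrays carried double-stranded probes. Their 34-nt variable regions held direct-repeat seeds, single-nucleotide variants, half-site ablations and random human genomic background sequences. Arrays were incubated 1 h with ligand-free nuclear receptor dimers in PBS pH 7.4, 2% milk, 0.02% Triton X-100, 1 mM DTT, 0.2 mg/mL BSA and 0.4 mg/ml salmon testes DNA. Antibodies against each partner (one per run) detected binding, and scanned fluorescence was regression-normalized. Binding z-scores use random background probes as reference.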

[2] = system: LXRa:RXRa (NR concentration 270 nM, RXRa partner concentration 90 nM)
How it was run: as §1

[3] = system: LXRa homodimer (NR concentration 270 nM)
How it was run: as §1

[4] = system: LXRb:RXRa (NR concentration 270 nM, RXRa partner concentration 90 nM)
How it was run: as §1

[5] = system: LXRb homodimer (NR concentration 270 nM)
How it was run: as §1

[6] = system: PPARa:RXRa (NR concentration 270 nM, RXRa partner concentration 90 nM)
How it was run: as §1

[7] = system: PPARg:RXRa (NR concentration 180 nM, RXRa partner concentration 90 nM)
How it was run: as §1

[8] = system: PPARg:RXRa 270nM:90nM, anti-RXR (NR concentration 270 nM, RXRa partner concentration 90 nM)
How it was run: as §1

[9] = system: PPARg:RXRa 30nM:10nM, anti-RXR (NR concentration 30 nM, RXRa partner concentration 10 nM)
How it was run: as §1

[10] = system: PPARg:RXRa 90nM:30nM, anti-RXR (NR concentration 90 nM, RXRa partner concentration 30 nM)
How it was run: as §1

[11] = system: PPARg:RXRa DBDmut IVT, anti-RXR (DBD mutation: RXRa K156A/R161A, NR concentration 270 nM, RXRa partner concentration 90 nM)
How it was run: as §1

[12] = system: PPARg:RXRa IVT, anti-PPARg (NR concentration 270 nM, RXRa partner concentration 90 nM)
How it was run: as §1

[13] = system: PPARg DBDmut:RXRa IVT, anti-PPARg (DBD mutation: PPARg1 K132A/R137A, NR concentration 270 nM, RXRa partner concentration 90 nM)
How it was run: as §1

[14] = system: PPARg DBDmut IVT, anti-PPARg (DBD mutation: PPARg1 K132A/R137A, NR concentration 270 nM)
How it was run: as §1

[15] = system: PPARg homodimer (NR concentration 180 nM)
How it was run: as §1

[16] = system: PXR:RXRa (NR concentration 270 nM, RXRa partner concentration 90 nM)
How it was run: as §1

[17] = system: PXR homodimer (NR concentration 270 nM)
How it was run: as §1

[18] = system: RARa:RXR (NR concentration 270 nM, RXRa partner concentration 90 nM)
How it was run: as §1

[19] = system: RARa homodimer (NR concentration 270 nM)
How it was run: as §1

[20] = system: RARb:RXRa (NR concentration 270 nM, RXRa partner concentration 90 nM)
How it was run: as §1

Sequence | PBM binding z-score [1] | PBM binding z-score [2] | PBM binding z-score [3] | PBM binding z-score [4] | PBM binding z-score [5] | PBM binding z-score [6] | PBM binding z-score [7] | PBM binding z-score [8] | PBM binding z-score [9] | PBM binding z-score [10] | PBM binding z-score [11] | PBM binding z-score [12] | PBM binding z-score [13] | PBM binding z-score [14] | PBM binding z-score [15] | PBM binding z-score [16] | PBM binding z-score [17] | PBM binding z-score [18] | PBM binding z-score [19] | PBM binding z-score [20]
CTACCAAGGTGCACAAGGTCGTTGATTACTATTC | 0.933 | 1.22 | 0.723 | 1.74 | -0.173 | 1.69 | 0.548 | 0.538 | -0.186 | 0.246 | 0.47 | 0.223 | 0.019 | -0.417 | 0.705 | 1.86 | 1.22 | 1.87 | 0.655 | 1.29
GCTAGCAGGCCTTTTGGGTCACTCAATGACGGGC | 0.126 | -0.171 | -0.408 | 0.187 | -1.11 | 0.992 | 0.209 | 0.00506 | -0.68 | -0.138 | 0.302 | 0.843 | -1.25 | -1.51 | -0.592 | 0.137 | -0.69 | 0.937 | -0.611 | 1.06
CGTCCAAGGTCAAGGTCAGTGCAAGAGACTCGAA | 7.47 | 5.77 | 1.19 | 4.77 | 0.528 | 5.84 | 6.07 | 6.18 | 2.4 | 5.09 | 3.72 | 4.78 | -0.258 | -0.287 | 3.45 | 5.43 | 2.22 | 5.21 | 1.13 | 5.62
CTACCAAGGTGAACAAGGACGTTGATTACTATTC | 0.78 | 0.235 | 0.0356 | 0.647 | -0.411 | 0.963 | 0.812 | 0.636 | 0.194 | 0.209 | 2.52 | 2.17 | 0.0703 | 0.657 | 0.761 | 0.356 | 0.295 | 0.5 | 0.187 | 1.55
ACAGACAGGTGATGCAGGTAACTCAGGCTATCAT | -0.0955 | -0.176 | -0.459 | -0.222 | -0.442 | 0.00895 | 0.577 | -0.188 | -0.309 | -0.256 | 0.0988 | 0.729 | 0.0271 | 0.231 | 0.328 | -0.33 | 0.04 | -0.107 | 0.231 | -0.0709
GATACAGGGTCAGCTAGAGCCCAGAGTATGGAAA | 4.49 | 2.36 | -0.499 | 2.18 | -0.471 | 4.59 | 3.94 | 3.29 | 0.917 | 2.03 | 0.771 | 2.13 | -0.422 | -0.697 | 1.06 | 1.83 | -0.197 | 2.74 | -0.316 | 3.81
TCTTGTAGATCAAGCAGGTTAAAAAAGCCTGAGT | 0.399 | 0.66 | 0.0137 | 0.802 | -0.381 | 1.05 | -0.353 | 1.21 | 2.5 | 1.89 | 1.71 | 0.721 | 0.175 | 0.427 | 0.249 | 0.876 | 0.157 | 0.523 | 0.0055 | 0.189
CCTGCTAGGCCAATGGTCAGCTAAAGCAGCTCGC | -0.614 | -0.503 | -0.698 | -0.914 | -0.839 | -0.216 | 0.706 | 2.33 | 0.142 | 1.6 | 0.832 | 0.413 | -1.62 | -1.52 | -0.65 | -0.919 | -0.736 | -0.768 | -0.677 | 0.755
CGAACTAGGTCATCGACAGGACAGTGAATAGTAA | 3.83 | 2.6 | 0.8 | 2.02 | -0.0443 | 4.87 | 8.03 | 6.6 | 3.86 | 5.7 | 8.14 | 8.42 | 4.29 | 4.27 | 2.79 | 1.76 | 0.984 | 2.53 | 2.3 | 3.88
GCTCGGAGCACAAGGTCAGAGCTTTGTCCGTAGA | 1.22 | 1.42 | -0.454 | 0.993 | -1.38 | 2.34 | 0.273 | 1.03 | -0.387 | 0.2 | 0.516 | 0.181 | -1.55 | -1.25 | 0.0109 | 1.7 | -0.525 | 1.75 | -1.06 | 2.63
CAAACTAGGACAAGGTCAAAGTCGGTTTGTGCCA | 4.54 | 4.18 | 2.08 | 3.48 | 0.526 | 5.05 | 5.5 | 5.41 | 3.12 | 4.9 | 5.64 | 5.61 | 1.68 | 1.21 | 2.27 | 4.44 | 1.41 | 4.44 | 0.511 | 3.83
CGAACTAGGTCATTGTCAGGACAGTGAATAGTAA | 3.91 | 3.08 | 0.611 | 1.99 | 0.0511 | 4.67 | 7.44 | 6.43 | 4.07 | 5.88 | 8.22 | 8.47 | 5.17 | 6.24 | 3.98 | 1.84 | 0.47 | 2.49 | 0.423 | 3.48
TCATATAGGTAAATGCTAGGTGATAGTCCGATCT | 0.869 | 0.734 | -0.164 | 0.564 | -0.125 | 1.2 | 1.13 | 2.24 | 3.56 | 2.87 | 4.05 | 2.45 | 0.855 | 0.985 | 0.409 | 0.395 | 0.368 | 0.797 | 1.3 | 0.301
GTACCAAGGTTAATAGGTCGTTGATGAGTAGGCG | 2.13 | 1.67 | 0.289 | 1.34 | -0.213 | 3.18 | 3 | 3.43 | 1.01 | 2.5 | 1.85 | 3.6 | 0.0971 | -0.158 | 2.1 | 1.69 | 0.273 | 2.82 | 0.938 | 2.5
